High-throughput results as filed in PubChem BioAssay.
Hits are enriched below; roughly 19% of the tested compounds scored in any of these assays.
TDP1 cell noCPT = qHTS for Inhibitors of human tyrosyl-DNA phosphodiesterase 1 (TDP1): qHTS in cells in absence of CPT. DT40 Tdp1-/- hTDP1 cells, no CPT, ATP luminescence, 48 h. Potency, µM (series often up to 46.2 µM), for inactives: top-dose activity change, negative = growth inhibition, hits mostly inhibitors. hit rate 15% among 420,000. AID 686978, 2013; note: potency is the fitted concentration of half-maximal effect; nearly all actives have a fitted effect of over 55% in size
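Luminescent ATP content (CellTiter-Glo) served as the growth readout. Knockout chicken DT40 cells expressing human TDP1 were exposed to compounds without camptothecin for a minimum 48 hr at 37 °C.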
HT1080-NT tox = kills 2HG-producing HT-1080-NT fibrosarcoma cells. HT-1080-NT fibrosarcoma viability, CellTiter-Glo ATP luminescence, 48 h. Potency, µM (top dose mostly 46.1 µM), inactives show at the highest dose activity, negative = less viability, usual class: cytotoxic. hit rate 1.6% among 360,000;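 note: NT is the 2HG producing partner of a matched IDH1 knockdown line; potency is the fitted concentration of half-maximal effect; 0% = DMSO-treated cells and -100% = media-only wells without cells; nearly all actives have a fitted effect of over 55% in size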
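Fibrosarcoma NT cells, 750 per well in 5% FBS RPMI, were exposed to compound for 48 hours. Viability: CellTiter-Glo luminescence.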
DT40 TDP1 CPT = DT40-hTDP1 cell growth loss with CPT. chicken DT40 Tdp1-/-;hTDP1 cells + 20 nM CPT, ATP luminescence, 48 h. Potency, µM (titrated, usually from 46.2 µM), inactives show top-dose activity change, negative = growth inhibition, usual class: inhibitors. hit rate 12% among 420,000; note: potency is the fitted concentration of half-maximal effect; nearly all actives have a fitted effect of over 55% in size
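Cell growth measured by CellTiter-Glo luminescence after a minimum 48 h, 37 C compound exposure with 20 nM CPT in Tdp1-knockout DT40 cells stably expressing hTDP1, seeded 400/well; qHTS titration format.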
HT1080 IDH1KD tx = HT-1080 IDH1 knockdown cell toxicity (counter line) | hit rate 2% among 360,000 | HT-1080 IDH1 knockdown viability, ATP luminescence, 48 h | Potency, µM (titrated, usually from 46.1 µM), for inactives: at the top dose activity, negative = toxicity, actives largely listed as cytotoxic;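 note: potency is the fitted concentration of half-maximal effect; 0% = DMSO wells and -100% = cell-free medium wells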
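After a 2 h attachment period, IDH1KD HT-1080 cells took pin-transferred compound for 48 h at 37 °C; ATP-based luminescence after 10 min room-temperature reagent incubation reported viability.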
IL1B secr inh = inhibitors of inflammasome signaling (IL-1 beta secretion). THP-1 LPS/ATP IL-1B secretion, AlphaLISA, 16 h; hits give low values. hit rate 4.7% among 360,000. activity change, % at 57.5 µM; in the data active = activity change below about -50%; inconclusive = mostly about -30% to -49%
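Secreted IL-1B measured by AlphaLISA bead assay after 16 h compound exposure of THP-1 cells; compounds (final up to 57.5 uM) added 1 h before LPS (250 ng/mL) and ATP (1.25 mM) stimulation; lower signal means less secretion.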
Starred values were filed as active, the others as inactive. Unless noted, calls come from the whole dose curve; as a rule, active = well fitted curve in the direction sought with a large enough effect; inconclusive = small, poorly fitted or top-dose-only effect, or another doubt; inactive = no such curve, though single readings can be large; an effect the other way counts as inactive or inconclusive. Unless noted, % is set by controls: 0 for no effect and ±100 for the full control effect.

How did CCCCN(CC)c1ncnc2c1sc1nc(N3CCOCC3)c3c(c12)CCCC3 do in these assays?
TDP1 cell noCPT: 14.4%; DT40 TDP1 CPT: 2.1%

What do the screens show for `CC1=CC(C)(C)N=C(Nc2nc(C)c3cc(C)cc(C)c3n2)N1`?
TDP1 cell noCPT: 16.4µM*; HT1080-NT tox: -4.3%; DT40 TDP1 CPT: 14.6µM*; HT1080 IDH1KD tx: -3.9%; IL1B secr inh: -95.1*

How did CC1(C)Cc2c(sc(NC(=O)c3ccc(S(=O)(=O)N4CCCCCC4)cc3)c2C(N)=O)C(C)(C)N1 do in these assays?
TDP1 cell noCPT: -9.8%; HT1080-NT tox: -18.5%; DT40 TDP1 CPT: inconclusive; HT1080 IDH1KD tx: inconclusive; IL1B secr inh: inactive

What do the screens show for `O=[N+]([O-])c1ccc(CN2CC(N3CCCC3)CS2(=O)=O)cc1` (stereo not given)?
TDP1 cell noCPT: -1.6%; HT1080-NT tox: 1.9%; DT40 TDP1 CPT: 10.3%; HT1080 IDH1KD tx: 0.4%; IL1B secr inh: -1.0

What do the screens show for `CC(C)CNC(=S)NC1CC2CCC(C1)N2Cc1ccccc1` (stereo not given)?
TDP1 cell noCPT: inconclusive; HT1080-NT tox: -1.2%; DT40 TDP1 CPT: -23.3%; HT1080 IDH1KD tx: 5.7%; IL1B secr inh: -7.0

What do the screens show for `CC1(Cc2cccc(F)c2)C(=O)Nc2ccc(-c3cccnc3)cc21` (stereo not given)?
TDP1 cell noCPT: 10.3µM*; HT1080-NT tox: -5.6%; DT40 TDP1 CPT: 11.6µM*; HT1080 IDH1KD tx: 0.0%; IL1B secr inh: 82.8

How did CC1(C(=O)Nc2ccccc2)CCN1C(=O)C1(c2ccc(Cl)cc2)CC1 (stereo not given) do in these assays?
TDP1 cell noCPT: 3.66µM*; HT1080-NT tox: -1.3%; DT40 TDP1 CPT: inconclusive; HT1080 IDH1KD tx: 0.0%; IL1B secr inh: 14.0

What do the screens show for `CCOc1cc(/C=C/c2ccc3cccc([N+](=O)[O-])c3n2)cc(Cl)c1O`?
TDP1 cell noCPT: inconclusive; HT1080-NT tox: -3.6%; DT40 TDP1 CPT: inconclusive; HT1080 IDH1KD tx: -5.5%; IL1B secr inh: 7.9

What do the screens show for `CC1CC(C)CN(c2ccc([N+](=O)[O-])cc2-c2nn[nH]n2)C1` (stereo not given)?
TDP1 cell noCPT: -13.5%; HT1080-NT tox: 8.6%; DT40 TDP1 CPT: 2.1%; HT1080 IDH1KD tx: 8.8%; IL1B secr inh: 0.2

How did COc1ccc(NS(=O)(=O)c2ccc(-n3cccn3)cc2)cc1OC do in these assays?
TDP1 cell noCPT: 4.61µM*; DT40 TDP1 CPT: 5.8µM*

Results for CCOC(=O)C1CCCN(CCc2ccccc2)C1 (stereo not given) ?
TDP1 cell noCPT: -4.2%; HT1080-NT tox: 5.2%; DT40 TDP1 CPT: -5.9%; HT1080 IDH1KD tx: 6.1%; IL1B secr inh: -9.4

How did COc1ccc(CCNC(=O)CCCCn2c(=O)c3ccccc3n(Cc3ccc(Cl)cc3)c2=O)cc1OC do in these assays?
TDP1 cell noCPT: inconclusive; DT40 TDP1 CPT: 23.1µM*

Results for CCn1nc2cc(C(=O)NCCc3cccs3)ccc2c1OC ?
TDP1 cell noCPT: 4.2%; HT1080-NT tox: 6.7%; DT40 TDP1 CPT: 9.6%; HT1080 IDH1KD tx: 13.1%; IL1B secr inh: 5.5

Results for CC(C)C[C@H]1CNC(=S)N1CC1CCCN1C[C@H](CC(C)C)N1C[C@H](Cc2ccccc2)N(CC2CCCCCC2)C1=S (stereo not given in full) ?
TDP1 cell noCPT: 23.1µM*; HT1080-NT tox: 12.2%; DT40 TDP1 CPT: inconclusive; HT1080 IDH1KD tx: 11.4%; IL1B secr inh: 7.0

Results for C=Cc1ccc(CSc2nc(-c3ccccc3C)nc3c2Cc2c(CO)cnc(C)c2O3)cc1 ?
TDP1 cell noCPT: 20.6µM*; DT40 TDP1 CPT: inconclusive

How did CC1(C)Cc2cccc(Oc3cc(NN4CCCCC4)c([N+](=O)[O-])cc3[N+](=O)[O-])c2O1 do in these assays?
TDP1 cell noCPT: 16.4µM*; HT1080-NT tox: -0.9%; DT40 TDP1 CPT: inconclusive; HT1080 IDH1KD tx: 9.4%; IL1B secr inh: -1.7

What do the screens show for `Cc1ccccc1NC1=NC2(CCCC2)N=C(N)N1`?
TDP1 cell noCPT: 5.9%; HT1080-NT tox: 1.9%; DT40 TDP1 CPT: -14.2%; HT1080 IDH1KD tx: 0.5%; IL1B secr inh: -3.5

What do the screens show for `COc1ccc(/C=N/NC(=O)c2nnn(-c3nonc3N)c2CN(C)c2ccccc2)cc1`?
TDP1 cell noCPT: inconclusive; HT1080-NT tox: -17.6%; DT40 TDP1 CPT: inconclusive; HT1080 IDH1KD tx: -0.3%; IL1B secr inh: inconclusive

What do the screens show for `CCN(CC)CCCNC(=O)Cn1nc(C)n2c(cc3sccc32)c1=O`?
TDP1 cell noCPT: -9.7%; DT40 TDP1 CPT: 1.9%

Results for N#Cc1ccc(-c2nc3ccc(Br)cn3c2Cc2cccc(Cl)c2)cc1 ?
TDP1 cell noCPT: 20.6µM*; HT1080-NT tox: -9.5%; DT40 TDP1 CPT: inconclusive; HT1080 IDH1KD tx: -19.5%; IL1B secr inh: -28.7

How did CN(C(=O)CSc1nc2ccccc2n1CC(=O)N(C)C1CCCCC1)c1ccccc1 do in these assays?
TDP1 cell noCPT: 18.4µM*; DT40 TDP1 CPT: inconclusive

Results for O=C(CNC(=O)c1ccco1)OCC(=O)c1cccc2ccccc12 ?
TDP1 cell noCPT: inconclusive; HT1080-NT tox: 6.2%; DT40 TDP1 CPT: 16.4µM*; HT1080 IDH1KD tx: 10.9%; IL1B secr inh: 2.3

Results for O=C(O)c1ccc(NS(=O)(=O)c2ccc3c(c2)C2C=CCC2C(c2ccccc2F)N3)cc1 (stereo not given) ?
TDP1 cell noCPT: -6.2%; HT1080-NT tox: -22.7%; DT40 TDP1 CPT: 7.0%; HT1080 IDH1KD tx: -15.2%; IL1B secr inh: 21.2

Results for C/C(=N\NC(=S)Nc1c(C)cccc1C)c1ccc(O)cc1 ?
TDP1 cell noCPT: inconclusive; HT1080-NT tox: -3.2%; DT40 TDP1 CPT: 16.4µM*; HT1080 IDH1KD tx: -1.9%; IL1B secr inh: 21.5

How did CC1(Cc2ccc(S(C)(=O)=O)cc2)C(=O)Nc2ccc(Cl)cc21 (stereo not given) do in these assays?
TDP1 cell noCPT: -23.9%; HT1080-NT tox: 0.7%; DT40 TDP1 CPT: 6.3%; HT1080 IDH1KD tx: 16.3%; IL1B secr inh: -15.7

Results for COC(=O)Nc1nc(-c2ccccc2)c(C(=O)c2ccc(Cl)cc2)s1 ?
TDP1 cell noCPT: 0.651µM*; HT1080-NT tox: inconclusive; DT40 TDP1 CPT: 0.581µM*; HT1080 IDH1KD tx: inconclusive; IL1B secr inh: 9.9

Results for CCOP(=O)(OCC)C(C)(C)NC(=O)Nc1ccc(Cl)c(Cl)c1 ?
TDP1 cell noCPT: inconclusive; HT1080-NT tox: -10.6%; DT40 TDP1 CPT: -17.5%; HT1080 IDH1KD tx: -14.4%; IL1B secr inh: -66.5*

What do the screens show for `Cc1ccc(CN2CCSc3ccc(C(=O)N4CCN(c5ccc(Cl)cc5)CC4)cc32)cc1`?
TDP1 cell noCPT: 20.6µM*; DT40 TDP1 CPT: 14.6µM*

What do the screens show for `O=C1NC(=O)C2(COC(c3ccccc3Cl)OC2)S1` (stereo not given)?
TDP1 cell noCPT: 19.4%; HT1080-NT tox: 11.5%; DT40 TDP1 CPT: -12.0%; HT1080 IDH1KD tx: 1.9%; IL1B secr inh: 25.8
